The source of these data is PubChem BioAssay.

Where “and” joins values, the source holds several entries; their conditions need not be identical. Equal entries are not always repeated. Calls of active or inactive are those of the source. Unless noted, no stated cut-off is given here; in the data, active means parasite load remaining mostly below about 12% (no sharp cut-off); inactive means mostly above about 10%.

Assay [1] is described as follows: liver-stage malaria parasite growth inhibition, primary screen, cell-based, HepG2, luciferase luminescence, HepG2 viability (AID 624349).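 Further: 100% = mean of DMSO negative control wells on the same plate.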 The settings on record: P. berghei liver stage in HepG2, luciferase luminescence, concentration not given here; parasite load remaining: stronger effect = lower value; viability: measured here: HepG2 viability without parasites.
The nature of assay [2]: stimulators of nuclear beta-catenin in C2C12, primary screen, imaging, WNT3A-conditioned medium, mouse C2C12, NPC library (AID 1117326; in the data active means nuclear beta-catenin stimulation mostly above about 4.2%, no sharp cut-off; inactive means mostly below about 10%). The conditions noted are these: stronger effect = higher value.
For assay [3], the system named is Hepatitis C virus NS3 helicase. The experiment in a line: HCV NS3 helicase inhibitors, primary screen, biochemical, fluorescence polarization, LOPAC1280 library (AID 687035; in the data active means inhibition above about 37%). The conditions noted are these: Purified HCV NS3 helicase, Cy5-dT15 ssDNA binding fluorescence polarization; stronger effect = higher value; concentration not given here. (In general: In fluorescence polarisation assays a small probe gives low polarisation when free and higher when bound to something large.)

Assay [4] in a line: Cy5 fluorescence quenching or enhancement artefacts, artefact control for HCV NS3 helicase inhibitor project, biochemical, LOPAC1280 (AID 687037; call rule not given here). The settings on record: Cy5-DNA-NS3h complex fluorescence interference counterscreen. On the technique in general: A counterscreen serves to expose hits that act by an unwanted route or on another target.

As to `CCOC(=O)OC(C)OC(=O)[C@@H]1N2C(=O)[C@@H](NC(=O)[C@H](N)c3ccccc3)[C@H]2SC1(C)C` (stereo partly drawn), in assay [1], the parasite load remaining was 83% (inactive) and 78.3% (inactive). For the same compound, the viability (as a rule, a read-out of living cells in per cent, often relative to untreated cells) in assay [1] was 104% and 79.2%. In addition, the nuclear beta-catenin stimulation in assay [2] (at 10 µM) was 1.2% (inactive); in assay [2] (stimulation, at 2 µM), 2.5%.
For the compound `CC(=O)Nc1c(I)cc(I)c(C(=O)O)c1I`, in assay [1], the parasite load remaining is 151% (inactive) and 81.4% (inactive); the viability is 82.9% and 215%. Further, in assay [2] (at 10 µM), the nuclear beta-catenin stimulation is -0.1% (inactive). The nuclear beta-catenin stimulation in assay [2] (stimulation, at 2 µM) came to 1.9%.
Consider `CCCCc1ccc2nc(NC(=O)OC)[nH]c2c1`, for which, in assay [1], the parasite load remaining is 83.6% (inactive) and the viability was determined as 85.5%. The nuclear beta-catenin stimulation in assay [2] (at 10 µM) is 81.2% (active). For the same compound, the nuclear beta-catenin stimulation in assay [2] (stimulation, at 2 µM) came to 61.1%.
`O=C(O)CCCC[C@@H]1SC[C@@H]2NC(=O)N[C@@H]21`: the parasite load remaining in assay [1] was 125% (inactive) and 81.9% (inactive). The viability in assay [1] was 117% and 77.7%. In addition, the nuclear beta-catenin stimulation in assay [2] (at 10 µM) was 0.3% (inactive); in assay [2] (stimulation, at 2 µM), 1.3%.
As to `CC(=O)N(O)CCCCCNC(=O)CCC(=O)N(O)CCCCCNC(=O)CCC(=O)N(O)CCCCCN`, in assay [1], the parasite load remaining is 87.4% (inactive) and 82.1% (inactive) and 111% (inactive); the viability is 104% and 70.2% and 87.4%. Moreover, the nuclear beta-catenin stimulation in assay [2] (at 10 µM) was -0.3% (inactive). In addition, the nuclear beta-catenin stimulation in assay [2] (stimulation, at 2 µM) was -1.8%.
On to `O=C1c2cccc(O)c2C(=O)c2c(O)cccc21`, for which, in assay [1], the parasite load remaining is 32.6% (inactive) and the viability amounted to 96.2%. Moreover, the nuclear beta-catenin stimulation in assay [2] (at 10 µM) was -0.6% (inactive). The nuclear beta-catenin stimulation in assay [2] (stimulation, at 2 µM) turned out to be 8.2%.
With `CCCCOC(=O)c1ccc(N)cc1`, the parasite load remaining in assay [1] is 111% (inactive) and 65.2% (inactive). In addition, the viability in assay [1] was 96.4% and 75.1% and 101%. Besides, the nuclear beta-catenin stimulation was -0.2% (inactive) in assay [2] (at 10 µM) and 1% in assay [2] (stimulation, at 2 µM).
`CC1(C)OC(=O)NC1=O`: in assay [1], the parasite load remaining was 76.1% (inactive) and 103% (inactive) and 63.9% (inactive); the viability is 96.6% and 74.2% and 92.6%. Moreover, the nuclear beta-catenin stimulation in assay [2] (at 10 µM) was 1.7% (inactive). The nuclear beta-catenin stimulation in assay [2] (stimulation, at 2 µM) came to 2.2%.
Consider `CCCCC1(COC(=O)CCC(=O)O)C(=O)N(c2ccccc2)N(c2ccccc2)C1=O`, for which, in assay [1], the parasite load remaining is 87.9% (inactive) and the viability was determined as 101%. Also, the nuclear beta-catenin stimulation in assay [2] (at 10 µM) was 6.3% (inactive). For the same compound, in assay [2] (stimulation, at 2 µM), the nuclear beta-catenin stimulation came out at 4.7%.
For `Cc1cc(=O)[nH]c(=S)[nH]1`, in that order: 70.4% (inactive), 92%, -1.2% (inactive) and -0.4%.
`COc1ccc(-c2cc(C(F)F)nn2-c2ccc(S(N)(=O)=O)cc2)cc1F`: in assay [1], the parasite load remaining is 70.5% (inactive). Also, the viability in assay [1] was found to be 97.2%. Besides, the nuclear beta-catenin stimulation in assay [2] (at 10 µM) is 4% (inactive); in assay [2] (stimulation, at 2 µM) it was 0.7%.
On to `OCc1ccccc1O`, for which, in assay [1], the parasite load remaining was 91.8% (inactive) and 36.5% (inactive); the viability is 78.7% and 97.3%. For the same compound, the nuclear beta-catenin stimulation in assay [2] (at 10 µM) is 0.4% (inactive). Further, the nuclear beta-catenin stimulation in assay [2] (stimulation, at 2 µM) was found to be 1.3%.
As for `O=C(O)CN1C(=O)c2cccc3cccc(c23)C1=O`, in assay [1], the parasite load remaining was 30.8% (inactive) and the viability amounted to 96.3%. Besides, the nuclear beta-catenin stimulation in assay [2] (at 10 µM) was -0.2% (inactive). Further, the nuclear beta-catenin stimulation in assay [2] (stimulation, at 2 µM) turned out to be 0.9%.
For `CO[C@@]1(NC(=O)C(C(=O)O)c2ccc(O)cc2)C(=O)N2C(C(=O)O)=C(CSc3nnnn3C)CO[C@@H]21` (stereo partly drawn), in assay [1], the parasite load remaining was 95.7% (inactive) and 71.7% (inactive); the viability is 77.5% and 90.5%. In addition, the nuclear beta-catenin stimulation in assay [2] (at 10 µM) is 1.6% (inactive). Besides, in assay [2] (stimulation, at 2 µM), the nuclear beta-catenin stimulation is -0.2%.
For `COc1ccc(C2C(=O)c3ccccc3C2=O)cc1`, in assay [1], the parasite load remaining was 126% (inactive) and 58.9% (inactive); the viability is 68.9% and 89%. For the same compound, the nuclear beta-catenin stimulation in assay [2] (at 10 µM) was 1.8% (inactive). In assay [2] (stimulation, at 2 µM), the nuclear beta-catenin stimulation came out at 1.4%.
Regarding `CCCCN(CCCC)CCCOC(=O)c1ccc(N)cc1`, in assay [1], the parasite load remaining is 67.1% (inactive) and 96% (inactive) and 39.6% (inactive); the viability is 98.6% and 79.9% and 102%. Besides, in assay [2] (at 10 µM), the nuclear beta-catenin stimulation was 0.5% (inactive). Besides, the nuclear beta-catenin stimulation in assay [2] (stimulation, at 2 µM) was 1.7%.
With `C[n+]1cc2c3c(ccc2c2ccc4cc5c(cc4c21)OCO5)OCO3`, in assay [1], the parasite load remaining is -0.155% (inactive) and -0.085% (inactive). In addition, the viability in assay [1] is 0.535% and 0%. Moreover, in assay [3], the inhibition – broadly, the drop in the measured response relative to a control, in per cent – is -2% (inactive). Also, the fluorescence ratio (interference) in assay [4] was 1 (inactive). Besides, the nuclear beta-catenin stimulation in assay [2] (at 10 µM) was 32.4% (inactive); in assay [2] (stimulation, at 2 µM) it was 1.3%.
Turning to `CCCCCN(CCCCC)C(=O)C(CCC(=O)O)NC(=O)c1ccc(Cl)c(Cl)c1` (stereo not drawn), the parasite load remaining in assay [1] is 72.3% (inactive) and 35.5% (inactive). Besides, in assay [1], the viability is 92.1% and 74.5%. Moreover, the inhibition in assay [3] was -5% (inactive). The fluorescence ratio (interference) in assay [4] was 0.9 (inactive). The nuclear beta-catenin stimulation is -0.8% (inactive) in assay [2] (at 10 µM) and -0.1% in assay [2] (stimulation, at 2 µM).
As to `NCCS(=O)(=O)O`, in assay [1], the parasite load remaining is 52.5% (inactive) and the viability turned out to be 97.6%. Further, the inhibition in assay [3] is -4% (inactive). The fluorescence ratio (interference) in assay [4] is 0.9 (inactive). Besides, the nuclear beta-catenin stimulation in assay [2] (at 10 µM) is 5.3% (inactive). In addition, the nuclear beta-catenin stimulation in assay [2] (stimulation, at 2 µM) came to 2.5%.
Regarding `Cc1scc2c1N(C(=O)CN1CCN(C)CC1)c1ccccc1NC2=O`, in assay [1], the parasite load remaining was 42.9% (inactive) and 96% (inactive) and 50.1% (inactive); the viability is 49.7% and 86.8% and 142%. In assay [3], the inhibition was -3% (inactive). Moreover, the fluorescence ratio (interference) in assay [4] was 1 (inactive). Further, in assay [2] (at 10 µM), the nuclear beta-catenin stimulation is 1% (inactive). The nuclear beta-catenin stimulation in assay [2] (stimulation, at 2 µM) is 1.6%.
On to `C[C@]12C=CC(=O)C=C1CC[C@H]1[C@@H]3C[C@@H](O)[C@](O)(C(=O)CO)[C@@]3(C)C[C@H](O)[C@@]12F`, for which, in assay [1], the parasite load remaining is 59.1% (inactive) and 78.5% (inactive) and 29.4% (inactive); the viability is 105% and 93.7% and 75%. Moreover, in assay [3], the inhibition was -2% (inactive). In assay [4], the fluorescence ratio (interference) is 1 (inactive). In assay [2] (at 10 µM), the nuclear beta-catenin stimulation is -1.1% (inactive). Besides, the nuclear beta-catenin stimulation in assay [2] (stimulation, at 2 µM) was -0.2%.
For `CCN(CC)C(C)CN1c2ccccc2Sc2ccccc21` (stereo not drawn), the parasite load remaining in assay [1] was 77.1% (inactive) and 61.6% (inactive) and 39% (inactive). The viability in assay [1] was 89.3% and 65.2% and 91.5%. The inhibition in assay [3] is -1% (inactive). Further, in assay [4], the fluorescence ratio (interference) is 1 (inactive). Besides, the nuclear beta-catenin stimulation in assay [2] (at 10 µM) was 3.4% (inactive); in assay [2] (stimulation, at 2 µM) it was 0.5%.
Take `Cn1c(=O)c2c(ncn2C)n(C)c1=O`: in assay [1], the parasite load remaining is 89.2% (inactive) and 70.9% (inactive); the viability was 73.1% and 94.9%. Also, the inhibition in assay [3] was -2% (inactive). For the same compound, the fluorescence ratio (interference) in assay [4] is 1 (inactive). In addition, in assay [2] (at 10 µM), the nuclear beta-catenin stimulation was 0.2% (inactive). Further, the nuclear beta-catenin stimulation in assay [2] (stimulation, at 2 µM) is 3.1%.
As for `NC(=O)c1ncn([C@@H]2O[C@H](CO)[C@@H](O)[C@H]2O)n1`, in assay [1], the parasite load remaining is 64.8% (inactive) and 245% (inactive) and 27% (inactive); the viability is 80.3% and 108% and 67%. In addition, the inhibition in assay [3] was -6% (inactive). Also, the fluorescence ratio (interference) in assay [4] was 0.9 (inactive). In addition, in assay [2] (at 10 µM), the nuclear beta-catenin stimulation is 1.7% (inactive). Moreover, the nuclear beta-catenin stimulation in assay [2] (stimulation, at 2 µM) stood at 2.6%.
For `NS(=O)(=O)c1cc2c(cc1Cl)NC(C1CC3C=CC1C3)NS2(=O)=O` (stereo not drawn), the parasite load remaining in assay [1] was 56.1% (inactive). Besides, the viability in assay [1] was found to be 133%. In addition, the inhibition in assay [3] is -1% (inactive). In addition, in assay [4], the fluorescence ratio (interference) was 1 (inactive). For the same compound, the nuclear beta-catenin stimulation is 0.8% (inactive) in assay [2] (at 10 µM) and 0% in assay [2] (stimulation, at 2 µM).
